Measured values as given in the supplement of paper PMC10849652.
About 7,900 targets were measured; listed, in parts, are those with a hit and a random draw of the rest. About 0.6% of all pairs of compound and target were hits.

Experiments:
Experiment in all cases: log2 fold change, soluble protein after heating vs DMSO (PISA); higher = thermal stabilisation; K562 cells, 10 uM, 30 min; active = over 0.2 and 3.5 SD of the protein, either way, in both replicates (recomputed)
bafetinib = compound: Cc1ccc(NC(=O)c2ccc(CN3CC[C@H](N(C)C)C3)c(C(F)(F)F)c2)cc1Nc1nccc(-c2cncnc2)n1 [bafetinib]
Summary of the method: (§1)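 K562 cells at 2×10^6 cells/mL were treated for 30 min with 10 μM compound, and aliquots were heated for 3 min over 48°C-58°C before pooling. Extraction used PBS with 0.5% NP-40 at 4°C, and soluble protein was the supernatant after 21,000xg for 90 min, measured by TMTpro 16plex LC-MS/MS with channel sums equalised. Thermal stability values, relative to control samples and from duplicates, are log2 fold changes.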

[1] = compound: Cc1cccc(CC(=O)N2CCc3c2ccc(-c2cn(C)c4ncnc(N)c24)c3F)n1
Summary of the method: as §1

nilotinib = compound: Cc1cn(-c2cc(NC(=O)c3ccc(C)c(Nc4nccc(-c5cccnc5)n4)c3)cc(C(F)(F)F)c2)cn1 [nilotinib]
Summary of the method: as §1

[2] = compound: Cc1nc(Nc2n[nH]c3c2CN(C(=O)N[C@H](CN(C)C)c2ccccc2)C3(C)C)c2sccc2n1
Summary of the method: as §1

dasatinib = compound: Cc1nc(Nc2ncc(C(=O)Nc3c(C)cccc3Cl)s2)cc(N2CCN(CCO)CC2)n1 [dasatinib]
Summary of the method: as §1

[3] = compound: Cc1ncc(-c2ccnc(Nc3ccc(S(C)(=O)=O)cc3)n2)n1C(C)C
Summary of the method: as §1

[4] = compound: Cn1cc(-c2ccc3c(c2)CCN3C(=O)Cc2cccc(C(F)(F)F)c2)c2c(N)ncnc21
Summary of the method: as §1

[5] = compound: Cn1cc(-c2ccc3nnc(C(F)(F)c4ccc5ncccc5c4)n3n2)cn1
Summary of the method: as §1

tipifarnib = compound: Cn1cncc1[C@@](N)(c1ccc(Cl)cc1)c1ccc2c(c1)c(-c1cccc(Cl)c1)cc(=O)n2C [tipifarnib]
Summary of the method: as §1

mubritinib = compound: FC(F)(F)c1ccc(/C=C/c2nc(COc3ccc(CCCCn4ccnn4)cc3)co2)cc1 [mubritinib]
Summary of the method: as §1

[6] = compound: NC(=O)Nc1cc(-c2cccc(F)c2)sc1C(=O)N[C@H]1CCCNC1
Summary of the method: as §1

[7] = compound: NC(=O)c1cnc(N[C@@H]2CCCC[C@@H]2N)nc1Nc1cccc(-n2nccn2)c1
Summary of the method: as §1

[8] = compound: NC1(c2ccc(-c3nc4ccn5c(=O)[nH]nc5c4cc3-c3ccccc3)cc2)CCC1
Summary of the method: as §1

[9] = compound: NCC(=O)Nc1ccc(-n2nc(C(F)(F)F)cc2-c2ccc3c(ccc4ccccc43)c2)cc1
Summary of the method: as §1

entinostat = compound: Nc1ccccc1NC(=O)c1ccc(CNC(=O)OCc2cccnc2)cc1 [entinostat]
Summary of the method: as §1

vorinostat = compound: O=C(CCCCCCC(=O)Nc1ccccc1)NO [vorinostat]
Summary of the method: as §1

citarinostat = compound: O=C(CCCCCCNC(=O)c1cnc(N(c2ccccc2)c2ccccc2Cl)nc1)NO [citarinostat]
Summary of the method: as §1

silmitasertib = compound: O=C(O)c1ccc2c(c1)nc(Nc1cccc(Cl)c1)c1ccncc12 [silmitasertib]
Summary of the method: as §1

[10] = compound: O=C1NC(=O)C(c2cnc3ccccn23)=C1c1cn2c3c(cc(F)cc13)CN(C(=O)N1CCCCC1)CC2
Summary of the method: as §1

[11] = compound: c1cc(OCCN2CCCCC2)cc(-c2n[nH]c3ccc(-c4nnc[nH]4)cc23)c1
Summary of the method: as §1

Measured: log2 fold change

PCGF2 (UniProt P35227)
UniProt P35227, sequence (P35227 whole entry, looked up): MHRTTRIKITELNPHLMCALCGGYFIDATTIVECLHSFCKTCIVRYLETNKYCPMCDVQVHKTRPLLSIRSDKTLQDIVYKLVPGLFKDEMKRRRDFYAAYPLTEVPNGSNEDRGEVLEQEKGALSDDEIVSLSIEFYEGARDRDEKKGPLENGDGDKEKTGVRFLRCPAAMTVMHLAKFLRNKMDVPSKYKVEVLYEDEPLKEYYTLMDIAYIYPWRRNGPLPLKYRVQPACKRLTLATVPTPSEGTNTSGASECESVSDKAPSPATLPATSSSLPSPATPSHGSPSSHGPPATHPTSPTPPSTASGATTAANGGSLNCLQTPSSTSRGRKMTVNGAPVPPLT
inactive: bafetinib 0.015 | [1] -0.035 | nilotinib -0.097 | [2] -0.235 | dasatinib -0.127 | [3] 0.028 | [4] 0.004 | [5] 0.081 | tipifarnib 0.001 | mubritinib -0.001 | [6] -0.164 | [7] -0.125 | [8] -0.048 | [9] -0.025 | entinostat 0.114 | vorinostat -0.059 | citarinostat 0.134 | silmitasertib 0.051 | [10] -0.069 | [11] -0.022

PRPSAP2 (UniProt O60256)
UniProt O60256, sequence (O60256 whole entry, looked up): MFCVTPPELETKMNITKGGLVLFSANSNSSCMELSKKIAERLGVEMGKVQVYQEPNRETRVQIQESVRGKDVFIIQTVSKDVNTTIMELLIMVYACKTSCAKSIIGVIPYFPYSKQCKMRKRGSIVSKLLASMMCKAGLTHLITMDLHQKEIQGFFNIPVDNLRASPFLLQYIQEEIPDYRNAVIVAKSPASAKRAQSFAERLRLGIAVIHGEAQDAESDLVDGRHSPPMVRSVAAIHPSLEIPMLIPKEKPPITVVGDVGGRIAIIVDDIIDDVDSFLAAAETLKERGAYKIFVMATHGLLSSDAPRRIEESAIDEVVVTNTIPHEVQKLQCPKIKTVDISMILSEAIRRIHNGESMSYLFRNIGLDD
inactive: bafetinib -0.034 | [1] 0.124 | nilotinib -0.024 | [2] 0.064 | dasatinib -0.028 | [3] -0.005 | [4] -0.037 | [5] -0.018 | tipifarnib 0.023 | mubritinib -0.008 | [6] -0.146 | [7] 0.1 | [8] 0.019 | [9] 0.034 | entinostat -0.109 | vorinostat 0.003 | citarinostat -0.02 | silmitasertib 0.011 | [10] -0.052 | [11] -0.03

POLR3B (UniProt Q9NW08)
UniProt Q9NW08, sequence (Q9NW08 whole entry, looked up): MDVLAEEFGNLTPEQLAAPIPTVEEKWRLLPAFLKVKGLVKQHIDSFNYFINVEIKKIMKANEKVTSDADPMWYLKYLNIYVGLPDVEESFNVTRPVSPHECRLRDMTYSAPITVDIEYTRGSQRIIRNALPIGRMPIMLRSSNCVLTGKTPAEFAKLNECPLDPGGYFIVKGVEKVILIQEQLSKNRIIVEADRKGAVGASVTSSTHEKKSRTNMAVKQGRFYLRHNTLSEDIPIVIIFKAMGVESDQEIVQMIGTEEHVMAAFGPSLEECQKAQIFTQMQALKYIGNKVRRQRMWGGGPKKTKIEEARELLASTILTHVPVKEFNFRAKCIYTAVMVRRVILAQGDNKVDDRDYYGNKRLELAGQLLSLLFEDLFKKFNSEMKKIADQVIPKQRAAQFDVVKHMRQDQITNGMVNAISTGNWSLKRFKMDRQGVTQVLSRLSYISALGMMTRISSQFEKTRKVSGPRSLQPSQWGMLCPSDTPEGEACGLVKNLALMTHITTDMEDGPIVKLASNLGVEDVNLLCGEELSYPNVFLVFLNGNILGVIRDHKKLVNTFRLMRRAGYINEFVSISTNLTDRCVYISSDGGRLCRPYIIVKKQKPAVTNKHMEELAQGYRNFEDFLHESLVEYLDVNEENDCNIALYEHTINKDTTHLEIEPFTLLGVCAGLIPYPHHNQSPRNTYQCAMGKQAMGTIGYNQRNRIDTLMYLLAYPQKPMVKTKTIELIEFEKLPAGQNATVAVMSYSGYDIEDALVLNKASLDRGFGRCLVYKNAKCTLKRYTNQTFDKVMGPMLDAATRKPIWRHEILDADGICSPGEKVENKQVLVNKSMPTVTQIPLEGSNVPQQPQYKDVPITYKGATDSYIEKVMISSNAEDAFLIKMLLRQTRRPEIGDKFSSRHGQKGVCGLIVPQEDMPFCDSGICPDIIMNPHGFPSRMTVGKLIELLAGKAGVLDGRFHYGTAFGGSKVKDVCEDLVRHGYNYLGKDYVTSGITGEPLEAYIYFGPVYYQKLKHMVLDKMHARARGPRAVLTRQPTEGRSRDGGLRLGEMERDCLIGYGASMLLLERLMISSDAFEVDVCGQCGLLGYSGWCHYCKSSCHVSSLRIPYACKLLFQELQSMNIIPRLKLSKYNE
inactive: bafetinib 0.104 | [1] 0.045 | nilotinib -0.111 | [2] -0.285 | dasatinib -0.238 | [3] -0.028 | [4] -0.059 | [5] 0.089 | tipifarnib -0.108 | mubritinib -0.086 | [6] -0.05 | [7] 0.017 | [8] -0.124 | [9] -0.009 | entinostat -0.014 | vorinostat 0.088 | citarinostat -0.022 | silmitasertib 0.111 | [10] 0.104 | [11] -0.047

PURA (UniProt Q00577)
inactive: bafetinib 0.108 | [1] -0.089 | nilotinib 0.06 | [2] 0.105 | dasatinib 0.335 | [3] 0.017 | [4] -0.382 | [5] -0.12 | tipifarnib 0.207 | mubritinib -0.06 | [6] 0.015 | [7] 0.105 | [8] 0.377 | [9] 0.036 | entinostat -0.085 | vorinostat -0.079 | citarinostat -0.141 | silmitasertib 0.248 | [10] 0.185 | [11] -0.114

PFAS (UniProt O15067)
active: nilotinib -0.359 | [4] 0.341 | mubritinib 0.52
inactive: bafetinib 0.033 | [1] 0.311 | [2] -0.113 | dasatinib -0.003 | [3] 0.059 | [5] 0.06 | tipifarnib 0.018 | [6] 0.06 | [7] -0.075 | [8] -0.012 | [9] -0.054 | entinostat 0.134 | vorinostat 0.042 | citarinostat 0.049 | silmitasertib -0.119 | [10] -0.052 | [11] 0.142

PRKAR2A (UniProt P13861)
inactive: bafetinib 0.029 | [1] 0.007 | nilotinib 0.139 | dasatinib -0.055 | [3] -0.026 | [4] 0.07 | [5] 0.102 | tipifarnib 0.004 | mubritinib 0.042 | [7] -0.071 | [8] -0.002 | [9] -0.039 | entinostat 0.025 | vorinostat -0.012 | citarinostat 0.002 | silmitasertib 0.051 | [10] 0.002 | [11] -0.028
active: [2] -0.606 | [6] -0.502

PPIL2 (UniProt Q13356)
UniProt Q13356, sequence (Q13356 whole entry, looked up): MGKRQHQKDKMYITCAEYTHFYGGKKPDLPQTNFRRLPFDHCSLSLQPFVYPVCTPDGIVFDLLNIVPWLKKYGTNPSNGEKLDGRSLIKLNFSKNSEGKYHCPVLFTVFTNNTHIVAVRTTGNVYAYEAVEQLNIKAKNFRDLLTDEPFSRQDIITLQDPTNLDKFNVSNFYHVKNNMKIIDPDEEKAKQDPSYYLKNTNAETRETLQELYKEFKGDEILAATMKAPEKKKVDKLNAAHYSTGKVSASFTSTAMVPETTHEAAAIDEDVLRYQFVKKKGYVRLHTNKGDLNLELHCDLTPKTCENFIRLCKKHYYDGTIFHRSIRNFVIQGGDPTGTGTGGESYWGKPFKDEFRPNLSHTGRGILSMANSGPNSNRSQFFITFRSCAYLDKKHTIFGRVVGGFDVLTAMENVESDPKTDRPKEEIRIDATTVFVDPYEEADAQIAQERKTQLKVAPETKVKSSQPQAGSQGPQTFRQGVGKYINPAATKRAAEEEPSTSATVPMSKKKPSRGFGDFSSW
inactive: bafetinib -0.008 | [1] 0.032 | nilotinib -0.056 | [2] -0.086 | dasatinib -0.127 | [3] 0.068 | [4] 0.03 | [5] 0.046 | tipifarnib -0.142 | mubritinib 0.011 | [6] -0.069 | [7] -0.058 | [8] -0.077 | [9] -0.1 | entinostat 0.059 | vorinostat 0.063 | citarinostat 0.065 | silmitasertib 0.083 | [10] -0.07 | [11] -0.014

PHKG2 (UniProt P15735)
active: [2] 0.321 | [6] 0.417
inactive: bafetinib -0.047 | [1] 0.044 | nilotinib -0.177 | dasatinib -0.306 | [3] 0.011 | [4] -0.024 | [5] -0.017 | tipifarnib -0.046 | mubritinib -0.127 | [7] 0.088 | [8] -0.064 | [9] -0.035 | entinostat -0.007 | vorinostat 0 | citarinostat 0.122 | silmitasertib 0.052 | [10] 0.023 | [11] -0.045

PML (UniProt P29590)
inactive: bafetinib -0.078 | [1] 0.029 | nilotinib -0.035 | [2] -0.046 | dasatinib -0.036 | [3] -0.037 | [4] -0.047 | [5] -0.003 | tipifarnib 0.014 | mubritinib -0.023 | [6] 0.021 | [7] -0.027 | [8] -0.029 | [9] 0.015 | entinostat -0.002 | vorinostat -0.059 | citarinostat 0.019 | silmitasertib 0.088 | [10] 0.002 | [11] -0.042

PEX11B (UniProt O96011)
inactive: bafetinib -0.022 | [1] 0.081 | nilotinib 0.04 | [2] 0.041 | dasatinib -0.071 | [3] -0.043 | [4] 0.049 | [5] 0.01 | tipifarnib -0.063 | mubritinib 0.058 | [6] 0.095 | [7] 0.052 | [8] -0.03 | [9] 0.073 | entinostat 0.047 | vorinostat 0.049 | citarinostat 0.114 | silmitasertib -0.031 | [10] 0.035 | [11] 0.024

PSMD6 (UniProt Q15008)
UniProt Q15008, sequence (Q15008 whole entry, looked up): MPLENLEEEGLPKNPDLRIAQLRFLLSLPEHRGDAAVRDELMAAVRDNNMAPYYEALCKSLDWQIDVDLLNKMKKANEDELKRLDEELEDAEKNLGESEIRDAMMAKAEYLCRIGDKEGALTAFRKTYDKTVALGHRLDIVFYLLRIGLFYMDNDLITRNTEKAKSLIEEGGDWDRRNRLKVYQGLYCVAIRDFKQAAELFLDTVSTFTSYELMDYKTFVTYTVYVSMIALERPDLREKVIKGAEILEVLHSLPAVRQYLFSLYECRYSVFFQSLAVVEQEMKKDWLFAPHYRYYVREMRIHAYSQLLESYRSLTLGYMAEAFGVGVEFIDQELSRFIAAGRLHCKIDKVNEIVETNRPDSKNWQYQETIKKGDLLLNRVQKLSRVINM
inactive: bafetinib 0.115 | [1] 0.008 | nilotinib 0.022 | [2] 0.054 | dasatinib 0.059 | [3] -0.014 | [4] -0.083 | [5] -0.035 | tipifarnib 0.03 | mubritinib -0.012 | [6] -0.028 | [7] 0.037 | [8] -0.024 | [9] 0.082 | entinostat -0.045 | vorinostat -0.001 | citarinostat -0.017 | silmitasertib 0.011 | [10] 0.039 | [11] -0.063

PPP1R12A (UniProt O14974)
UniProt O14974, sequence (O14974 whole entry, looked up): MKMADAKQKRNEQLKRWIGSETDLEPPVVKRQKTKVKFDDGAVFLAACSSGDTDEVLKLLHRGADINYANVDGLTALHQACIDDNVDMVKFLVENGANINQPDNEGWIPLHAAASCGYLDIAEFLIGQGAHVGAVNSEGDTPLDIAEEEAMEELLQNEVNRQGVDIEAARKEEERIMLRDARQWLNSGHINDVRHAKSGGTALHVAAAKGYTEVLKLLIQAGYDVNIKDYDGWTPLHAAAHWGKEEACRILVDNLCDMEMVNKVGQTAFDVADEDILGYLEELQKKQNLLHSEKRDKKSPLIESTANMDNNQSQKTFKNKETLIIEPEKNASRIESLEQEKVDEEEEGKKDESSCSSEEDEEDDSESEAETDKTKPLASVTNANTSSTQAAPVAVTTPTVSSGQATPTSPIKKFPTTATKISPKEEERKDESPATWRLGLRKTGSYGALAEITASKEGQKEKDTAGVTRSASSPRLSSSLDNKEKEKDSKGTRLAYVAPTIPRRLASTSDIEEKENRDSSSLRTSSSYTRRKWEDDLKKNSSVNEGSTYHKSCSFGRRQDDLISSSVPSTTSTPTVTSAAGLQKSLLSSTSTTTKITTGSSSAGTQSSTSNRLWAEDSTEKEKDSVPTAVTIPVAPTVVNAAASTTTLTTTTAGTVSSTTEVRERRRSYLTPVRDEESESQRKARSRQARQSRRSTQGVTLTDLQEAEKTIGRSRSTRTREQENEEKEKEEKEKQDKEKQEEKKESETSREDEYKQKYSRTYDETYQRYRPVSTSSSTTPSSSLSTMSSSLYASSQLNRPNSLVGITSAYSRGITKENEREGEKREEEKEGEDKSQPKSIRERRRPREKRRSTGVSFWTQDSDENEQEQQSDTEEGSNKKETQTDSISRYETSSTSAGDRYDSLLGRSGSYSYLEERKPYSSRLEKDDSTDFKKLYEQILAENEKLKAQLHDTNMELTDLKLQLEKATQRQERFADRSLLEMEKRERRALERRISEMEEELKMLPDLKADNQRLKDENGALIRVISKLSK
inactive: bafetinib -0.041 | [1] -0.02 | nilotinib -0.027 | [2] -0.302 | dasatinib -0.108 | [3] -0.118 | [4] -0.002 | [5] 0.02 | tipifarnib -0.023 | mubritinib 0.07 | [7] -0.358 | [8] -0.137 | [9] -0.012 | entinostat 0.041 | vorinostat 0.017 | citarinostat 0.078 | silmitasertib 0.051 | [10] -0.01 | [11] -0.369
active: [6] -0.428

PRKCD (UniProt Q05655)
active: [2] -0.261
inactive: bafetinib -0.028 | [1] -0.007 | nilotinib 0.033 | dasatinib -0.049 | [3] -0.021 | [4] 0.027 | [5] 0.102 | tipifarnib 0.008 | mubritinib 0.08 | [6] -0.086 | [7] -0.05 | [8] -0.081 | [9] -0.031 | entinostat 0.024 | vorinostat 0.031 | citarinostat 0.006 | silmitasertib 0.045 | [10] -0.06 | [11] -0.083

PTPN23 (UniProt Q9H3S7)
inactive: bafetinib 0.028 | [1] 0.053 | nilotinib -0.07 | [2] -0.096 | dasatinib -0.199 | [3] 0.059 | [4] -0.016 | [5] 0.02 | tipifarnib -0.069 | mubritinib 0.034 | [6] -0.039 | [7] 0.011 | [8] -0.081 | [9] -0.063 | entinostat 0.06 | vorinostat 0.05 | citarinostat 0.05 | silmitasertib 0.037 | [10] -0.065 | [11] -0.024

PIGT (UniProt Q969N2)
UniProt Q969N2, sequence (Q969N2 whole entry, looked up): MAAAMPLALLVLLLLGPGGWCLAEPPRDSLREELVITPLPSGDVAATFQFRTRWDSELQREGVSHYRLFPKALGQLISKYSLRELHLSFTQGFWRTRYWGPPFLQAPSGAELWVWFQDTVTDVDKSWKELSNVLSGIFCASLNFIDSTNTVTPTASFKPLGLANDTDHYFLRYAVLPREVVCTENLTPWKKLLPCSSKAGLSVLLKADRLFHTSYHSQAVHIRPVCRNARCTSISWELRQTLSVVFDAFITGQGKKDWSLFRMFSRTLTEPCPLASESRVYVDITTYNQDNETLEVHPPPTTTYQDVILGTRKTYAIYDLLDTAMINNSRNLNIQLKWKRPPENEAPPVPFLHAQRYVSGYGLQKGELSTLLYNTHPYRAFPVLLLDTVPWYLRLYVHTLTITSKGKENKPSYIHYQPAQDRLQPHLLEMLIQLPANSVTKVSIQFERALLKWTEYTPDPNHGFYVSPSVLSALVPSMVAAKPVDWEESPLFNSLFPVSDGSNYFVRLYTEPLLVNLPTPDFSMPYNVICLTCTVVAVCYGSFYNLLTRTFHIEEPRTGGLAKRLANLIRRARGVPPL
inactive: bafetinib -0.042 | [1] 0 | nilotinib -0.029 | [2] 0.046 | dasatinib -0.031 | [3] -0.028 | [4] -0.011 | [5] 0.003 | tipifarnib -0.029 | mubritinib -0.037 | [6] -0.01 | [7] -0.002 | [8] -0.077 | [9] -0.002 | entinostat 0.018 | vorinostat 0.05 | citarinostat 0.04 | silmitasertib 0 | [10] -0.01 | [11] -0.089

PRUNE1 (UniProt Q86TP1)
UniProt Q86TP1, sequence (Q86TP1 whole entry, looked up): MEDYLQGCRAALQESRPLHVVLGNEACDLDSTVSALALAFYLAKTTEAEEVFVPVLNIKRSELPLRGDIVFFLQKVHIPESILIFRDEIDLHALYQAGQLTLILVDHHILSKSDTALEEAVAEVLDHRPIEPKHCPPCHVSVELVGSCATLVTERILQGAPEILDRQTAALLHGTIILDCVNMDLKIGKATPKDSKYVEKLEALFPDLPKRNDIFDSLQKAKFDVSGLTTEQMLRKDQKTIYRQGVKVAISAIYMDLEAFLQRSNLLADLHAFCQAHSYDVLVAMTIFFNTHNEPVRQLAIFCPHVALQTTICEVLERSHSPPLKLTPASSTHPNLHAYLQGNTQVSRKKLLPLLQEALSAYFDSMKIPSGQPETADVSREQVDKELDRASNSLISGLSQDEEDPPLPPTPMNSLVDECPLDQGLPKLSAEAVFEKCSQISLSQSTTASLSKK
inactive: bafetinib -0.037 | [1] 0.045 | nilotinib -0.051 | [2] -0.054 | dasatinib -0.178 | [3] 0.082 | [4] -0.045 | [5] -0.045 | tipifarnib -0.122 | mubritinib -0.056 | [6] -0.004 | [7] -0.012 | [8] -0.179 | [9] 0.052 | entinostat 0.041 | vorinostat 0.04 | citarinostat 0.006 | silmitasertib 0.138 | [10] -0.107 | [11] 0.018
